SMILES strings stand for the structures. Results filed as inconclusive are left out. Where a structure was tested more than once in an assay, its records may differ in their call. The source made the active and inactive calls. Unless noted, calls follow the shape of the dose curve; as a rule, active = well fitted curve in the direction sought with a large enough effect in the repeat runs; inconclusive = weak or mixed curves; inactive = no such curve, though single readings can be large; an effect the other way counts as inactive or inconclusive.

Experiment [1] is described as follows: qHTS assay to identify small molecule antagonists of the sonic hedgehog signaling (Shh) pathway (AID 1259369; calls by dose curve; also: nearly all actives have a fitted effect of over 45% in size). The method, boiled down: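 Gli1 transcriptional reporter (firefly Luc) in NIH/3T3 background, conditioned-medium activated. 24hr exposure, luminescence endpoint.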
(In general: qHTS replaces the single test concentration by a dilution series.)

The nature of experiment [2]: qHTS assay to identify small molecule agonists of the androgen receptor (AR) signaling pathway in the presence of an antagonist - cell viability counter screen (AID 1259379).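 Also: MDA-kb2 human breast cancer cells carrying an MMTV luciferase reporter; series mostly up to about 92 µM; nearly all actives have a fitted effect of over 25% in size.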 The method, boiled down:
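Counter screen for cell viability run in parallel with the AR agonist-mode luciferase assay. MDA-kb2 cells were co-treated with nilutamide (3.0uM final) and compounds, then incubated 16 hr at 37C, and CellTiter-Fluor fluorescence was measured.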

The nature of experiment [3]: qHTS assay to identify small molecule agonists of the estrogen receptor beta (ER-beta) signaling pathway - cell viability counter screen (AID 1259380). Also: nearly all actives have a fitted effect of over 30% in size. The method, boiled down:
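In this qHTS counter screen, HEK293T cells carrying an ER-beta/UAS beta-lactamase reporter, grown in 2% charcoal-stripped FBS, received compound for 16 hr; ATP-based CellTiter-Glo luminescence was then read after 30 min at room temperature.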

The target of experiment [4] is Androgen receptor (Homo sapiens) (UniProt P10275). Description: qHTS assay to identify small molecule agonists of the androgen receptor (AR) signaling pathway in the presence of an antagonist (AID 1259381; calls by dose curve; also: nearly all actives have a fitted effect of over 15% in size). In a few lines: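 AR antagonist background: nilutamide 3.0uM final. Cell line: MDA-kb2, MMTV-driven luciferase, responsive to both AR and GR. Exposure 16hr, 37C, no CO2; ONE-Glo luminescence.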

Experiment [5] can be described thus: qHTS assay to identify small molecule antagonists of the estrogen receptor beta (ER-beta) signaling pathway - cell viability counter screen (AID 1259382). Also: series mostly up to about 92 µM; nearly all actives have a fitted effect of over 55% in size. The method, boiled down: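 HEK293T ER-beta-UAS-bla, 2% charcoal-stripped FBS; compounds + 1nM E2 16 hr 37C; CellTiter-Glo luminescence, 30 min RT.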
The target in experiment [6] is Estrogen receptor (Homo sapiens) (UniProt P03372). The experiment is described as follows: qHTS assay to identify small molecule agonists of the estrogen receptor alpha (ER-alpha) signaling pathway in the presence of an antagonist (AID 1259383; calls by dose curve; also: nearly all actives have a fitted effect of over 15% in size; also: potency is read from the fitted curve at half-maximal effect; as to activation: top concentration of the series differs between compounds). The method, boiled down: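 ER-alpha agonism measured under antagonist challenge: 10.0nM ICI-182,780 (final) plus compound, 15 concentrations, 22hr, VM7Luc4E2 ERE-luciferase cells. Read by luminescence.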

The target of experiment [7] is Thyrotropin receptor (Homo sapiens) (UniProt P16473). Description: qHTS assay to identify small molecule antagonists of the thyroid stimulating hormone receptor (TSHR) signaling pathway (AID 1259385; calls by dose curve; also: nearly all actives have a fitted effect of over 20% in size). In a few lines: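 TSHR-HEK293 cells were plated and held 18 h at 37C/5% CO2, then given compound plus Ro20-1724 and stimulated with TSH at 1.5 ng/mL final. After 30 min at room temperature, cAMP was detected with cAMP-d2/anti-cAMP-cryptate (1 h) by fluorescence.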

Experiment [8] is described as follows: qHTS assay to identify small molecule agonists of the estrogen receptor alpha (ER-alpha) signaling pathway in the presence of an antagonist - cell viability counter screen (AID 1259386).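 Also: series mostly up to about 92 µM; cells exposed to compounds for 22 h at 37 °C before the viability read; nearly all actives have a fitted effect of over 30% in size.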 In a few lines:
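Steps: 5-day stripped-FBS culture; seed and incubate 24hr; add ICI-182,780 (10.0nM final); pin 15-point compound titration; incubate 22hr at 37C; add CellTiter-Fluor at 21hr; read fluorescence.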

The nature of experiment [9]: qHTS assay to identify small molecule antagonists of the progesterone receptor (PR) signaling pathway - cell viability counter screen (AID 1346798). Also: series mostly up to about 92 µM; nearly all actives have a fitted effect of over 50% in size. The method, boiled down:
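Same-well multiplex: after 16 hr at 37C with compound and R5020 stimulation, HEK293T cells carrying a UAS-bla reporter received LiveBLAzer substrate (2 hr RT), then CellTiter-Glo (30 min RT) for luminescent viability.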

Experiment [10] in a line: qHTS assay to identify small molecule agonists of the progesterone receptor (PR) signaling pathway - cell viability counter screen (AID 1346799; calls by dose curve; also: nearly all actives have a fitted effect of over 45% in size). In a few lines:
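Counter screen for cytotoxicity: compound-treated PR-UAS-bla HEK293T cells (16 hr, 37C, 5% CO2) were assayed with CellTiter-Glo, luminescence measured after 30 min at room temperature.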

Experiment [11] can be described thus: qHTS assay to identify small molecule antagonists of the TGF-beta/Smad signaling pathway - cell viability counter screen (AID 1346824). Also: nearly all actives have a fitted effect of over 50% in size. The method, boiled down: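 SBE-bla HEK 293T cells were plated overnight at 37 C, then given compounds in DMSO plus TGF-beta1 (added as 0.25 ng/mL solution) for 5 hr. After the bla read, CellTiter-Glo was added to the same wells and luminescence read after 30 min at room temperature.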

Experiment [12] is described as follows: qHTS assay to identify small molecule agonists of the TGF-beta/Smad signaling pathway - cell viability counter screen (AID 1346829). Also: top concentration of the series differs between compounds; nearly all actives have a fitted effect of over 45% in size. In a few lines:
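CellTiter-Glo luminescence readout; SBE-bla HEK 293T cells, overnight plating, compound 5 hr at 37 C/5% CO2, then bla substrate 2 hr RT, then CellTiter-Glo 30 min RT.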

Experiment [13] can be described thus: qHTS assay to identify small molecule agonists of the TGF-beta/Smad signaling pathway (AID 1346859; active = well fitted activation curve with a large enough effect in the signal ratio in the repeat runs, not every such curve was filed as active; the % refers to the signal ratio; also: series mostly up to about 77 µM). The method, boiled down: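 Smad-responsive beta-lactamase reporter cells (HEK 293T) received compounds from DMSO stocks after overnight attachment, were incubated 5 hr, then treated 2 hr with FRET substrate before dual-emission fluorescence measurement (405 nm excitation).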

The target of experiment [14] is Estrogen receptor beta (Homo sapiens) (UniProt Q92731). Description: qHTS assay to identify small molecule agonists of the estrogen receptor beta (ER-beta) signaling pathway (AID 1259377; active = well fitted activation curve with a large enough effect in the signal ratio in the repeat runs, not every such curve was filed as active; the % refers to the signal ratio). The method, boiled down:
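A UAS-controlled beta-lactamase reporter in ER-beta-UAS-bla HEK293T cells reports receptor activation. Compounds act for 16 hr at 37C in 2% charcoal-stripped serum, and a FRET substrate is read by fluorescence after 2 hours.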

Experiment [15] has the same target. The experiment is described as follows: qHTS assay to identify small molecule antagonists of the estrogen receptor beta (ER-beta) signaling pathway (AID 1259378; active = well fitted inhibition curve with a large enough effect in the signal ratio in the repeat runs, not every such curve was filed as active; the % refers to the signal ratio). The method, boiled down: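 ER-beta-UAS-bla HEK293T (GripTite) cells in 2% charcoal-stripped FBS medium were preincubated 6 hr at 37C, dosed with compound, then stimulated with 1 nM E2 (final) for 16 hr; beta-lactamase reporter read by B/G FRET fluorescence after 2 hr substrate loading.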

Experiment [16] addresses Progesterone receptor (Homo sapiens) (UniProt P06401). The experiment is described as follows: qHTS assay to identify small molecule agonists of the progesterone receptor (PR) signaling pathway (AID 1346784; calls by dose curve; also: nearly all actives have a fitted effect of over 30% in size). The method, boiled down:
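Agonist mode, quantitative HTS format in a HEK 293T line expressing a UAS-controlled beta-lactamase reporter; 16 hr compound exposure at 37C in 2% charcoal-stripped FBS, then LiveBLAzer B/G FRET fluorescence.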

Experiment [17] has the same target. The experiment is described as follows: qHTS assay to identify small molecule antagonists of the progesterone receptor (PR) signaling pathway (AID 1346795; active = well fitted inhibition curve with a large enough effect in the signal ratio in the repeat runs, not every such curve was filed as active; the % refers to the signal ratio). In a few lines: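 HEK293T PR-UAS-bla reporter cells in charcoal-stripped serum (2%) received compound after a 6 hr settling period, followed by R5020 agonist at 1 nM final; 16 hr incubation preceded the FRET substrate step and fluorescence measurement.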

For experiment [18], the target named is Thyrotropin-releasing hormone receptor (Homo sapiens) (UniProt P34981). Description: qHTS assay to identify small molecule antagonists of the thyrotropin-releasing hormone receptor (TRHR) signaling pathway (AID 1346877; active = well fitted inhibition curve with a large enough effect in the repeat runs, not every such curve was filed as active; also: series mostly up to about 51 µM). In a few lines:
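Human TRHR in HEK293 cells; inhibition of the intracellular calcium rise triggered by 1 nM TRH was followed by fluorescence over 3 min. Compounds were run at 15 concentrations, three replicates each.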

For experiment [19] the target is unchanged. Description: qHTS assay to identify small molecule agonists of the thyrotropin-releasing hormone receptor (TRHR) signaling pathway (AID 1346891; calls by dose curve;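 also: HEK293 cells expressing TRHR with calcium dye readout; series mostly up to about 58 µM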). The method, boiled down:
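Agonist-mode calcium mobilisation screen: TRHR-transfected HEK293 cells cultured overnight (18 h), dye-loaded for 2 h at 37 °C, exposed to compounds, and monitored by fluorescence for 3 min.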

Chain of Estrogen receptor beta (Homo sapiens) (Q92731 whole entry, looked up): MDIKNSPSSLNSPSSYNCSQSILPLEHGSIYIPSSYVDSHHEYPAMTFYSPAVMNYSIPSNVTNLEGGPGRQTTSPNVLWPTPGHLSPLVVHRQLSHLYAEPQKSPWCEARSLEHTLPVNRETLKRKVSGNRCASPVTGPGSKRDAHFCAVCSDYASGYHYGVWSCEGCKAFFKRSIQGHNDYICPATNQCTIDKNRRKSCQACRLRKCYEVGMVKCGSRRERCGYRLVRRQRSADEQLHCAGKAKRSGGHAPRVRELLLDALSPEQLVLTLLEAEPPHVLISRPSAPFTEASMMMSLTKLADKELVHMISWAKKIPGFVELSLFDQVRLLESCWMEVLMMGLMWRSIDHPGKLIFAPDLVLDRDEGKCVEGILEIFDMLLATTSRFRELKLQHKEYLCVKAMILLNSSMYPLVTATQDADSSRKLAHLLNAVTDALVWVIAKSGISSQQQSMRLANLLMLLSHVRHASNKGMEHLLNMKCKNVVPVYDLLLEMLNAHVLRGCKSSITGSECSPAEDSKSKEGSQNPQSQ
Chain of Thyrotropin receptor (Homo sapiens) (P16473 whole entry, looked up): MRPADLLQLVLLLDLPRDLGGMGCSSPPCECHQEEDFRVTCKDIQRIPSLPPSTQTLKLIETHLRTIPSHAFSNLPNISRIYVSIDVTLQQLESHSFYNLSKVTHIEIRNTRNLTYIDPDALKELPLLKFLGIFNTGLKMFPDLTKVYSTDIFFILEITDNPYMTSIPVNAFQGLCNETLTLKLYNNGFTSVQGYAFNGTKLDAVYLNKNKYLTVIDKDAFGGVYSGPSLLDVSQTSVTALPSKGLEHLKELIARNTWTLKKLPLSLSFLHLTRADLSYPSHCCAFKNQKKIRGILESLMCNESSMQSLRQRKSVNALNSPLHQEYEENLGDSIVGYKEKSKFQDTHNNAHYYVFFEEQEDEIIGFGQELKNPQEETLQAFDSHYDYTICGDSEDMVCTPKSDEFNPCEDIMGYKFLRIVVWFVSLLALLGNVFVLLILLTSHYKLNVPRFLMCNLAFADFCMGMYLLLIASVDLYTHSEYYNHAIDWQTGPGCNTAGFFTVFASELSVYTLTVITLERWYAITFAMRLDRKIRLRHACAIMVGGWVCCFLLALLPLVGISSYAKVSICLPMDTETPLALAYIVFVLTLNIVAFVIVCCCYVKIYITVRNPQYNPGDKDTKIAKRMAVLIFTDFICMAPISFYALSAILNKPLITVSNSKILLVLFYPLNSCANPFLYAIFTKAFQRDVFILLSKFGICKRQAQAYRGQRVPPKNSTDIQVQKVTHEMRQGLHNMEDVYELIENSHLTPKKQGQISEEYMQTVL
Chain of Estrogen receptor (Homo sapiens) (P03372 whole entry, looked up): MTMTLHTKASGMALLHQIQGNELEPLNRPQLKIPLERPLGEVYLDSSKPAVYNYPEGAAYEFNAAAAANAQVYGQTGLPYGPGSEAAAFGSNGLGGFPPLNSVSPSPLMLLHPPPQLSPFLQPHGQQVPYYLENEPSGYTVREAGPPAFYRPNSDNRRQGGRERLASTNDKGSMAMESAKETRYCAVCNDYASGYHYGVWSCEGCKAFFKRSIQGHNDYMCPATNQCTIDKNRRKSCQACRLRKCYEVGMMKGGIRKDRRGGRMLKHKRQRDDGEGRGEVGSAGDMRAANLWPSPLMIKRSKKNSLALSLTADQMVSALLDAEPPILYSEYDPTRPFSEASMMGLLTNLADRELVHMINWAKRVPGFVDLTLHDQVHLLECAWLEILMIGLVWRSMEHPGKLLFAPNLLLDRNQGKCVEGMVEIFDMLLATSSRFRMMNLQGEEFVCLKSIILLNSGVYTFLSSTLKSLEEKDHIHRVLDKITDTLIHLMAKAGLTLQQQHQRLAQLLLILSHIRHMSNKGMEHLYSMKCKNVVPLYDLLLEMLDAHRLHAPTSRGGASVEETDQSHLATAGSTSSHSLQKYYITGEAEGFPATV
Chain of Thyrotropin-releasing hormone receptor (Homo sapiens) (P34981 whole entry, looked up): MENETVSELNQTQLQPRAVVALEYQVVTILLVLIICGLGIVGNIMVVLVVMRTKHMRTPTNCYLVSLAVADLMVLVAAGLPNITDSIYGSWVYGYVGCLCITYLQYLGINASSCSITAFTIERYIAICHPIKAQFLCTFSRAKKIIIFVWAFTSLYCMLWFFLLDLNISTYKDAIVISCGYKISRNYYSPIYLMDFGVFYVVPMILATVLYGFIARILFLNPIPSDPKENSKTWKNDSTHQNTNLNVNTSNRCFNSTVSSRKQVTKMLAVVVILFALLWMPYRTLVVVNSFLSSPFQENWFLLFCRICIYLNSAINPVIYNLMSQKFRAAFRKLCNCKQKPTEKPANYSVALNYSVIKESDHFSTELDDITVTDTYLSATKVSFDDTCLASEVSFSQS
Chain of Progesterone receptor (Homo sapiens) (P06401 whole entry, looked up): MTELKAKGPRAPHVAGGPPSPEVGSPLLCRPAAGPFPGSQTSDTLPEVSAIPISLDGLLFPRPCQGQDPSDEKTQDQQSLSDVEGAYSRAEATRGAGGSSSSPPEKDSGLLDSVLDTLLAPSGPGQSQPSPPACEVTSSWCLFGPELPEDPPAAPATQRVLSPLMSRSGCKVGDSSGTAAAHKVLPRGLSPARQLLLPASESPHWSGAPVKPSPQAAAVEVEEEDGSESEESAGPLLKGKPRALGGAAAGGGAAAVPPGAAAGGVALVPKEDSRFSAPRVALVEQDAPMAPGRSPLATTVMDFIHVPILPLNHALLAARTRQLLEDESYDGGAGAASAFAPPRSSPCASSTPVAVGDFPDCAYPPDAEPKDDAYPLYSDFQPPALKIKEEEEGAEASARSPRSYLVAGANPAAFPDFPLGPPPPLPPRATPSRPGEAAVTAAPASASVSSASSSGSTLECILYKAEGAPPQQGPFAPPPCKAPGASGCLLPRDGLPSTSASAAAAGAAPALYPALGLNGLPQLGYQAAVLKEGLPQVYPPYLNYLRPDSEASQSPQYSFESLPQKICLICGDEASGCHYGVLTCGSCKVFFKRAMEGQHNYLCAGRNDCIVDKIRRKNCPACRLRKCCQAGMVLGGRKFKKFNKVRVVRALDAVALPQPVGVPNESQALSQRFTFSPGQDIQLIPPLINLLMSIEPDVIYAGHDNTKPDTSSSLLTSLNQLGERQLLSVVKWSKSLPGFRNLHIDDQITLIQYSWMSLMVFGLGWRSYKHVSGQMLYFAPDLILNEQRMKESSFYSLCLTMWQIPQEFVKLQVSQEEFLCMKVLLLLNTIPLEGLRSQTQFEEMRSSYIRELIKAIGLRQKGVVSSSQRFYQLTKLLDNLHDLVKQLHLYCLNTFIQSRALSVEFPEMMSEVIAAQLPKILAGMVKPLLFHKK
Chain of Androgen receptor (Homo sapiens) (P10275 whole entry, looked up): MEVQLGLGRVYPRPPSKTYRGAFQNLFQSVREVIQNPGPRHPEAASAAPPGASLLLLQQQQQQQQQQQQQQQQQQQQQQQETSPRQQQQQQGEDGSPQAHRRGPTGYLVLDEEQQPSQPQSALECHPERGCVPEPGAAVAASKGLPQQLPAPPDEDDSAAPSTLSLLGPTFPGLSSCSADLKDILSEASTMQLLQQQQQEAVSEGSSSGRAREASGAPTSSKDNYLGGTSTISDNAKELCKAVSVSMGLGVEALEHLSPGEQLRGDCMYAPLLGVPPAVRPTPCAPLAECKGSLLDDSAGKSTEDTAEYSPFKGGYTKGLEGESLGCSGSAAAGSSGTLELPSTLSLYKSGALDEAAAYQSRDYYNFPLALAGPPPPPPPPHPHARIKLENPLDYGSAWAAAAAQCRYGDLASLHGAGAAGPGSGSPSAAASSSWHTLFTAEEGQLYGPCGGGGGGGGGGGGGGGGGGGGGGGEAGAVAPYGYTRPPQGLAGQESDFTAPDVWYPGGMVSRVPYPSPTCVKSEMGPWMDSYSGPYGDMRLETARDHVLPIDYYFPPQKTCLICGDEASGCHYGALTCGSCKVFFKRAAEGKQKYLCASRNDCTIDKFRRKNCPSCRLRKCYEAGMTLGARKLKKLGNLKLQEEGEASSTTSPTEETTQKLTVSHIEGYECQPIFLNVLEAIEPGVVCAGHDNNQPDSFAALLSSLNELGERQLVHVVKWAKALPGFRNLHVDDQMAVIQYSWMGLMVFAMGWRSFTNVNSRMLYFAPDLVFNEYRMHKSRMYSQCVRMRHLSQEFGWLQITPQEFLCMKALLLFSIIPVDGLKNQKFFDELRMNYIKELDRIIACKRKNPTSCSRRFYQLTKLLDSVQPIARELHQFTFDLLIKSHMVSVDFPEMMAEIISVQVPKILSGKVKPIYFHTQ

Regarding `Cc1ccccc1Cl`, the Potency result in experiment [1], in experiment [2], in [3], in experiment [5], in [6] and in [7] was “inactive” in each case. For the same molecule, the Potency entry in [8], in experiment [9], in experiment [10], in [11], in [12] and in [13] was “inactive” each time. Also, the outcome in [4] was inactive.

For `CC(=O)OC[C@H]1O[C@@](COC(C)=O)(O[C@H]2O[C@H](COC(C)=O)[C@@H](OC(C)=O)[C@H](OC(C)=O)[C@H]2OC(C)=O)[C@@H](OC(C)=O)[C@@H]1OC(C)=O`, the Potency entry in [1], in experiment [14], in experiment [15], in experiment [2], in [3] and in [5] was “inactive” throughout. In addition, the Potency result in [7], in [8], in experiment [16], in [17], in experiment [9] and in experiment [10] was “inactive” each time. The Potency entry in experiment [11], in experiment [12], in experiment [13] and in [18] was “inactive” each time. Also, the molecule was called inactive in experiment [19].

Regarding `OCC(CO)(CO)CO`, the Potency result in [1], in experiment [14], in experiment [15], in experiment [2], in experiment [3] and in experiment [5] was “inactive” in each case. For the same molecule, the Potency entry in experiment [6], in [7], in experiment [8], in experiment [16], in [17] and in experiment [9] was “inactive” each time. Also, the Potency entry in experiment [10], in experiment [11], in experiment [12], in experiment [13] and in [18] was “inactive” each time. Moreover, the result in [19] was inactive.

In the case of `CC(=O)OCc1ccc2c(c1)OCO2`, the Potency result in [1], in experiment [14], in experiment [15], in experiment [2], in [3] and in experiment [5] was “inactive” in each case. The Potency entry in experiment [7], in experiment [8], in [16], in experiment [17], in experiment [9] and in [10] was “inactive” throughout. Further, the Potency entry in experiment [11], in experiment [12], in [13] and in [18] was “inactive” throughout. Further, in experiment [19], the result was inactive.

For `CCCCCCCC(=O)O`, the Potency entry in experiment [1], in experiment [14], in experiment [15], in [2], in experiment [3] and in [5] was “inactive” each time. Further, the Potency result in [8], in experiment [16], in experiment [17], in experiment [9], in experiment [10] and in experiment [11] was “inactive” each time. Moreover, the Potency entry in experiment [12] and in experiment [13] was “inactive” in each case. Further, the Potency in experiment [6] was 26.3 µM (active) and inactive.

As for `CC(=O)C(C)C`, the Potency entry in experiment [1], in experiment [14], in [15], in experiment [2], in [3] and in [5] was “inactive” throughout. Besides, the Potency result in experiment [6], in [8], in [16], in experiment [17], in experiment [9] and in [10] was “inactive” in each case. Also, the Potency result in experiment [11], in experiment [12], in [13] and in experiment [18] was “inactive” throughout. For the same molecule, in [19], the molecule was classed as inactive.
